# MazEF act – increases E. coli MazEF RNase cleavage of RNA. FAM/BHQ RNA-DNA oligo cleavage fluorescence, 5 h. actives 0.32% (n = 350,000). activation, % at 20 µM; in the data active means activation above about 50%
# Target sequence (P0AE70 whole entry, looked up): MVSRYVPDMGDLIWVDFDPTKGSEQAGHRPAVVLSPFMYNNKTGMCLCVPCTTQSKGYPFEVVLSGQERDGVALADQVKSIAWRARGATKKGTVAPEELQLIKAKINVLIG
# BioA inh – BioA (M. tuberculosis) enzyme inhibition | purified M. tuberculosis BioA enzyme, plate reader | inhibition, % at 9.99 µM | actives 0.096% (n = 360,000) | AID 602481; in the data active means inhibition above about 40%
# VHR inh abs – DUSP3 (human) phosphatase inhibition. P51452. recombinant VHR phosphatase, pNPP absorbance. inhibition, % at 13.3 µM. actives 0.52% (n = 290,000). AID 1654; in the data active means inhibition above about 50%
# Target sequence (P51452 whole entry, looked up): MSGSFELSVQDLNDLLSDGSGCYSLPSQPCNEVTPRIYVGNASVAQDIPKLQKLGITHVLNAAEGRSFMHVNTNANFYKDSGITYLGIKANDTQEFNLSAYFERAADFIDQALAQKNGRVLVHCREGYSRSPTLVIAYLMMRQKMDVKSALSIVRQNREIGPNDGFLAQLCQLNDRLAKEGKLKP
# TcdB GH inh – inhibitors of Clostridioides difficile toxin B glycohydrolase. AID 652162. actives 0.24% (n = 350,000). TcdB glycohydrolase enzymatic assay, plate reader. inhibition, % at 9.99 µM; in the data active means inhibition above about 10%
# FadD28 binding – M. tuberculosis FadD28 bisubstrate binding inhibition | actives 0.22% (n = 360,000) | FadD28 bisubstrate probe binding, fluorescence polarization | AID 588549 | inhibition, % at 12.5 µM; in the data active means inhibition above about 8.5%, passing the limit was not always enough
# Yp Topo-I inh – blocks Yersinia pestis topoisomerase I activity. Y. pestis Topo-I cleavage product accumulation, plate reader. activity, % at 10 µM. actives 0.064% (n = 360,000). AID 504884; in the data active means activity above about 50%, passing the limit was not always enough
# An asterisk follows results filed as active; i = inactive; nt = no result given. Most compounds without a hit are left out; they make up all but 1% or so of the library.
SMILES,MazEF act,BioA inh,VHR inh abs,TcdB GH inh,FadD28 binding,Yp Topo-I inh
CCn1c(=N)c(S(=O)(=O)c2ccccc2)cc2c(=O)n3ccccc3nc21,228.2*,nt,13.9,0.1,-2.0,-9.2
CC(C)C#Cc1ccc2c(c1)O[C@@H](CN(C)C(=O)c1cccnc1)[C@@H](C)CN([C@@H](C)CO)S2(=O)=O,nt,2.9,nt,-0.5,nt,nt
CCOC(=O)C(C(=O)OCC)c1cc(Br)c2noc3c2c1C(=O)c1ccccc1-3,178.0*,nt,-0.5,nt,2.9,-5.2
Cc1ccc(S(=O)(=O)Oc2ccccc2/C=N/O)cc1,-0.1,-1.3,27.6,3.8,-4.0,4.1
COc1ccccc1Nc1c([N+](=O)[O-])cc(C)cc1[N+](=O)[O-],-0.2,nt,7.6,1.7,0.8,2.1
Cc1ccccc1COc1ccc2oc(C)c(C(=O)O)c2c1,5.6,nt,25.0,11.6*,0.3,-10.3
CCCN(CC1CC1)C(=O)CSc1nnc(-c2ccco2)n1N,nt,nt,2.7,nt,nt,nt
C[C@H](CO)N1C[C@H](C)[C@H](CN(C)Cc2ccc(Cl)c(Cl)c2)Oc2ccc(NC(=O)NC3CCCCC3)cc2C1=O,nt,8.0,nt,0.6,nt,nt
Cc1ccc(CNC(=O)c2ccc3c(=O)[nH]c4c(C(=O)NCC5CCCO5)sc(=S)n4c3c2)cc1 (stereo not given),0.2,2.3,7.6,1.6,60.1*,5.3
COc1ccc2c3c(n(C)c2c1)[C@H](CO)NCC31CCN(S(=O)(=O)c2ccccc2)CC1,nt,nt,nt,1.7,nt,nt
C=C(C)CN1C(=O)C2(OCCO2)c2cc(Br)ccc21,11.6,1.5,nt,1.6,-1.2,10.0
CN(c1ccccc1)S(=O)(=O)c1cccc(C(=O)NCCc2ccc(O)c(O)c2)c1,-1.8,nt,9.1,15.2*,-0.6,-9.0
C[C@@H]1CN([C@H](C)CO)C(=O)c2cc(C#CC3CC3)cnc2O[C@@H]1CN(C)S(C)(=O)=O,nt,2.4,nt,-3.2,nt,nt
NC(=O)c1ccccc1NCC(=O)c1ccc(Cl)cc1,31.5,nt,38.5,1.2,0.4,57.5*
Cc1[nH]c2ccccc2c1C(C#N)(C#N)C1C(=O)c2ccccc2C1=O,5.2,-1.3,5.0,1.2,17.9*,-23.0
COc1cc(NC(=O)CSc2nc3[nH]ncc3c(=O)n2-c2ccccc2C)cc(OC)c1OC,-4.1,nt,-8.5,18.4*,-4.7,4.2
CC(C(=O)N/N=C/c1ccc(N(C)C)c(Br)c1)N(c1ccccc1)S(C)(=O)=O (stereo not given),3.6,2.8,50.3*,nt,-1.7,2.2
CCOc1ccccc1CN1CCNC(=O)C1CC(=O)NC1CCCCC1 (stereo not given),6.6,-0.1,51.2*,-3.2,-0.3,12.4
COCC(=O)N1[C@H](CO)[C@@H](c2ccccc2)C12CN(C(=O)c1ccc(F)cc1)C2,nt,nt,nt,0.9,nt,nt
COc1ccc(S(=O)(=O)N(C)CC(=O)N2CCCCC2)cc1Cl,1.3,-0.8,-7.5,0.7,-0.5,-1.6
CN(CCC#N)C(=O)COC(=O)C1c2ccccc2Oc2ccccc21,11.4,2.7,38.4,1.5,0.8,-3.4
O=C(O)c1ccc(N/N=C/c2cn(Cc3ccc(F)cc3)c3ccccc23)cc1,-1.2,5.7,4.3,-0.4,18.1*,-11.7
CCC(C)NC(=O)c1ccc2c(c1)S(=O)(=O)c1ccccc1C2=O (stereo not given),-2.3,-1.5,55.5*,-0.5,-2.6,1.0
CCC(=O)Nc1ccc2c(c1)OC[C@@H](C)N(S(=O)(=O)c1cn(C)cn1)C[C@@H](C)[C@H](OC)CN(C)C2=O,nt,-0.9,nt,0.3,nt,nt
COc1cccc2c1C(=O)c1c(O)c3c(c(O)c1C2=O)CC(O)(C(C)=NO)CC3OC1CC(N)C(O)C(C)O1 (stereo not given),i,nt,nt,-24.0,63.3*,-43.8
SMILES,MazEF act,BioA inh,VHR inh abs,TcdB GH inh,FadD28 binding,Yp Topo-I inh
Cc1cccc(-c2nnn3c2nc(NCCc2ccc(S(N)(=O)=O)cc2)c2ccccc23)c1,4.8,2.2,16.5,nt,-2.7,2.3
O=C(Nc1ccccc1F)N(Cc1ccc(F)cc1)Cc1nc2ccccc2c(=O)[nH]1,47.2,nt,10.6,24.2*,-2.8,16.7
O=C(O)Cc1ccc(NC(=O)c2ccc3c(c2)C(=O)N(Cc2ccco2)C3=O)cc1,1.9,-1.5,-15.5,1.5,0.3,6.1
O=C(O)c1cc(NN=C2c3ccccc3-c3ccccc32)ccc1Cl,-12.8,4.2,-22.9,0.5,14.8*,-11.4
CC(C)C(=O)Nc1cccc(C(=O)Nc2ccc(S(=O)(=O)N3CCOCC3)cc2)c1,160.4*,0.5,8.8,-0.4,-7.2,-5.6
COc1ccc(Cn2c3nc4ccccc4nc3c3c(=O)n(Cc4ccco4)c(C)nc32)cc1,nt,nt,91.2*,nt,nt,nt
COc1cc(OC)c2c(O)c3c(c(-c4c5c(c(O)c6c(OC)cc(OC)cc46)CO[C@@H](C)[C@H]5O)c2c1)[C@H](O)[C@H](C)OC3,-69.1,-4.1,16.5,nt,10.2*,-10.3
Oc1[nH]c2ccccc2c1N=Nc1cccc(Cl)c1,362.1*,-6.4,17.0,1.1,0.8,0.9
COc1ccc(/C(O)=C2/C(=O)C(=O)N(c3ccccn3)C2c2ccc(OC)cc2)cc1 (stereo not given),2.2,1.3,-10.0,-0.7,nt,3.5
Cc1ccc(CN2CCCN(Cc3ccc(F)cc3Cl)S2(=O)=O)cc1,-2.2,-2.3,52.6*,0.5,-0.5,20.2
N#Cc1c(-c2ccccc2)c(-c2ccccc2)nn(CC(=O)NNC(=O)Nc2ccc(Cl)c(Cl)c2)c1=O,8.7,-1.0,-14.7,nt,16.9*,6.2
N#CC1=C(N)N(c2ccccc2)C(c2ccco2)C1(C#N)C#N (stereo not given),3.8,1.9,9.4,nt,14.7*,-7.2
COc1cc(C(c2c(C(=O)O)[nH]c3ccccc23)c2c(C(=O)O)[nH]c3ccccc23)ccc1OCc1ccccc1,-4.0,6.0,5.8,0.1,32.2*,-0.1
CC1=CN2C(=N)/C(=C/c3ccc([N+](=O)[O-])o3)C(=O)N=C2S1,116.1*,nt,37.8,1.6,3.3,-6.1
Cc1cccc(-c2ccc([C@@H]3[C@@H](CO)N4C(=O)CN(C(=O)Cc5ccccn5)C[C@H]34)cc2)c1,nt,nt,nt,0.6,nt,nt
O=c1[nH]c(=O)n(-c2ccc(F)cc2)c(O)c1C=Nc1ccccc1N1CCCC1,205.8*,-2.1,-1.3,nt,-0.6,-4.2
O=C(C[C@H]1CC[C@@H](NC(=O)C2CCC2)[C@@H](CO)O1)NCCCN1CCOCC1,nt,-3.2,nt,-0.4,nt,nt
O=C(C[C@@H]1C[C@@H]2c3cc(NC(=O)C4CCOCC4)ccc3O[C@@H]2[C@@H](CO)O1)NCC1CC1,nt,-2.2,nt,0.0,nt,nt
Cc1ccc(-c2csc(NC(=O)/C=C/c3ccco3)c2C(=O)O)cc1,-5.5,5.2,22.5,14.6*,1.7,-8.4
Cn1c(=O)c(C(=O)NCc2ccc(Cl)cc2)c(O)c2ccccc21,21.8,-1.4,30.0,-0.2,-4.6,0.5
COc1cc(/C=N/NC(=O)c2cccnc2)ccc1OC(=O)c1ccc2c(c1)OCO2,72.2*,1.3,31.1,nt,-3.1,19.0
